Bcl-xL primary – blocks human Bcl-xL binding to Bim BH3 peptide; Q07817; GST-Bcl-xL / FITC-Bim BH3 peptide fluorescence polarization; inhibition, % at 10.9 µM; 0.7% of 320,000 active; AID 2129;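 active means inhibition above the mean of all tested compounds plus 3 SD, cutoff set per campaign, cut at about 30% in these data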;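 further: inhibitors lower millipolarization by displacing the labeled peptide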
Target sequence (Q07817 whole entry, looked up): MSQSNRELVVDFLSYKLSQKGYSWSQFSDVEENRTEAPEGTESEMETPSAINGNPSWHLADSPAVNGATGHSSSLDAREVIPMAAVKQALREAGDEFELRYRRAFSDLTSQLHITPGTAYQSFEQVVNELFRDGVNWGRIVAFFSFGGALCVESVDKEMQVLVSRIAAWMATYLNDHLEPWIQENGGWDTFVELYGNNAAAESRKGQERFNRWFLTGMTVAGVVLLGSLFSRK
Mcl-1 Bim block – disrupts Bim peptide binding to human Mcl-1. inhibition, % at 10 µM. Q07820. Bead-based flow cytometry, Bim peptide-Mcl-1 binding. 0.1% of 190,000 active; in the data active means inhibition above about 40%
Target sequence (Q07820 whole entry, looked up): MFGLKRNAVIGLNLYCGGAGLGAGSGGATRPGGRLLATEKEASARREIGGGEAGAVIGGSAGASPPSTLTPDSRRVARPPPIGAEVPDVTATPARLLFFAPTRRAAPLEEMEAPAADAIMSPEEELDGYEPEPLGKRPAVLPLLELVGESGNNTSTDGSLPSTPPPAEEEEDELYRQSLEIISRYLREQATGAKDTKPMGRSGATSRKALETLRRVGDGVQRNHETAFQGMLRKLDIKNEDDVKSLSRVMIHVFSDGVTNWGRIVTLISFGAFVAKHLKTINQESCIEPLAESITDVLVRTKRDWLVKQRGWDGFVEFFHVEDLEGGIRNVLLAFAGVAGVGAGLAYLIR
MCL1-BIM inh – inhibitors of human MCL1 binding to BIM-BH3 peptide. Q07820. GST-MCL1 / FITC-Bim-BH3 fluorescence polarization. inhibition, % at 10.9 µM. 0.68% of 320,000 active. AID 2057;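 active means inhibition above the mean inhibition of all tested compounds plus 3 SD, set per campaign, cut at about 40% in these data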;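 further: higher means more loss of mP so more displacement of Bim peptide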
Mcl1-Bid inh – Mcl-1/Bid interaction inhibition | Q07820 | TR-FRET Mcl-1/Bid-Dy647 peptide binding, 1536-well | inhibition, % at 21.7 µM | 0.97% of 220,000 active | AID 1021;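 active means compounds that cut the binding signal by more than half at the single screening dose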;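 further: His-tagged Mcl-1 with europium anti-His antibody binding Bid BH3 peptide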
Mcl1 Noxa PPI – disrupts binding of human Mcl-1 to Noxa peptide; Q07820; TR-FRET Mcl-1/Noxa peptide binding, 2 h; inhibition, % at 21.7 µM; 1.5% of 220,000 active;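 active means compounds that cut the protein-peptide binding signal by more than 50% relative to plate controls in a single-dose test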;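 further: His-tagged Mcl-1 with rhodamine Noxa BH3 peptide and terbium anti-His antibody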
GLD-1 RNA inh – GLD-1-TGE RNA interaction inhibition (C. elegans); Q17339; inhibition, % at 5.96 µM; 0.44% of 320,000 active; purified GLD-1 + fluorescein TGE RNA, fluorescence polarization;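 active means percent inhibition above a per-plate cutoff, the plate mean of test compounds plus 3 SD, cut at about 30% in these data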
A number is an active result; - = inactive; . = no result shown. In the library only some 2.3% were active in any assay of this set; here they are far more common.

SMILES	Bcl-xL primary	Mcl-1 Bim block	MCL1-BIM inh	Mcl1-Bid inh	Mcl1 Noxa PPI	GLD-1 RNA inh
O=S(=O)(Nc1c(S(=O)(=O)c2ccccc2)c2nc3ccccc3nc2n1C1CCCCC1)c1ccccc1	-	-	-	57	55	-
CCc1cccc(NC(=O)CCNC(=O)Cn2ccc3ccccc3c2=O)c1	-	.	-	.	.	-
CCOC(=O)NC(=O)c1cn(Nc2ncc(Cl)cc2C(F)(F)F)c(=O)[nH]c1=O	-	.	-	-	-	-
Cc1ccc(NC(=O)N2CCCn3c(SCC(=O)c4ccccc4)nnc32)cc1	-	.	-	-	-	-
Cc1ccc(-c2cc(C(=O)N3CC(C)CC(C)C3)c3ccccc3n2)o1 (stereo unspecified)	-	.	-	.	.	-
S=C(Nc1ccc2nc(-c3ccccn3)c(-c3ccccn3)nc2c1)N1CCCCCC1	34.9	-	41.1	-	-	-
CN=C(Nc1ccc(Cl)cc1)c1ccc(C(F)(F)F)cc1	-	-	-	-	-	-
CCC1c2ccc(C)n2CCN1C(=O)Nc1ccc(F)cc1 (stereo unspecified)	45	-	42	-	-	-
O=S(=O)(Nc1cc(Sc2ncn[nH]2)c(O)c2ccccc12)c1ccccc1	.	-	.	-	83.2	.
Cn1c(=O)n(C)c2cc(/C=N/n3cnnc3)ccc21	-	-	-	-	-	-
COc1ccc(C2(NC(C)=O)CCN(C(=O)c3ccco3)CC2)cc1	-	40.0	-	-	-	-
Cc1nccc2[nH]c(=O)c(C(=O)NCCCN(C)C3CCCCC3)cc12	.	-	.	-	-	.
CCCCn1c(=O)nc2n(-c3ccccc3)c3ccccc3cc-2c1=O	-	-	-	64	-	-
Cc1ccc(Nc2nnc(SC/C(O)=C(\C#N)c3nc4ccccc4[nH]3)s2)c(C)c1	-	-	-	-	69.5	-
O=C1N/C(=N\N=C\c2ccc3ncccc3c2)SC1Cc1ccc(SC(F)F)cc1 (stereo unspecified)	-	-	-	52.4	-	-
O/N=C/c1cn(-c2ccccc2)nn1	-	-	-	-	-	-
CN1C(=O)c2ccc(N(C)C)cc2C1=O	-	-	-	-	-	-
COc1ccc(CN2CCN(c3ccccn3)CC2)c(OC)c1	-	-	-	56	-	-
Cc1cc(C(=O)COC(=O)c2nc3nccc(C)n3n2)c(C)n1CC1CCCO1 (stereo unspecified)	-	-	-	-	-	-
Cc1cc(/C=N/NC(=O)COc2cccc3cccnc23)c(C)n1-c1ccc(O)cc1	-	-	-	-	72	-
CCOC(=O)C(=O)c1c(C)cc2ccccn12	.	-	.	-	-	.
Cc1ccc(NC(=O)C2CC(=O)Nc3nc4ccccc4n32)c(C)c1 (stereo unspecified)	-	.	-	-	-	-
O=C(COc1ccc(/C=N/NC(=O)c2cc3ccccc3o2)cc1Cl)Nc1ccccc1	-	-	-	83.6	-	-
Cc1ccc(C(=O)N/N=C\c2ccc(-c3ccc(Cl)cc3)o2)cn1	-	.	-	-	-	-
Cc1nn(Cc2ccc(F)cc2)c2sc(C(=O)Nc3nccs3)cc12	-	-	-	-	-	-
SMILES	Bcl-xL primary	Mcl-1 Bim block	MCL1-BIM inh	Mcl1-Bid inh	Mcl1 Noxa PPI	GLD-1 RNA inh
O=C(CS(=O)(=O)c1ccccc1)Nc1cccnc1	-	-	-	-	-	-
CCOC(=O)Cc1csc(SCC(=O)Nc2sc3c(c2C(N)=O)CCC3)n1	-	-	-	-	71.2	-
O=C(c1ccc(F)cc1)N1CCN(Cc2ccccc2Br)CC1	-	-	-	60	-	-
O=C(/C=C/c1ccc(Br)o1)Nc1nnc(C2CC2)s1	-	.	-	-	62	-
CCOC(=O)C1CCN(C(=O)c2cc(S(=O)(=O)N3CCOCC3)c(Cl)cc2Cl)CC1	-	-	-	95	-	-
CCn1c(N2CCN(C(=O)c3ccco3)CC2)nc2ccccc21	-	.	-	.	.	-
Nc1ccc(CCc2ccc(N)cc2)cc1	-	.	-	.	.	-
COc1ccc(-c2cc(C(=O)Nc3c(C)nn(Cc4ccccc4Cl)c3C)no2)cc1OC	-	-	-	-	-	-
Clc1ccccc1Cc1noc(CN2CCCCC2CCc2ccccn2)n1 (stereo unspecified)	-	-	-	-	-	-
COc1ccc(/C=C(\C#N)C(=O)Nc2cccc3ncccc23)cc1OC	-	.	-	-	55	-
CC1Cc2ccccc2N1Cc1cc(=O)n2ccsc2n1 (stereo unspecified)	33	-	-	-	-	-
Cc1ccc(C(=O)n2nnc3ccccc32)cc1	-	.	-	.	.	-
CC(/C=C/c1ccc(N(C)C)cc1)=N/N=C1/NC(=O)CC(C(=O)Nc2ccc(Cl)cc2)S1 (stereo unspecified)	-	-	-	-	-	-
CC(Cc1ccc(O)c(O)c1)C(C)Cc1ccc(O)c(O)c1 (stereo unspecified)	31.0	.	-	.	.	-
CC(=O)Cc1nsc(NC(=O)c2ccc(-c3cc(C(F)(F)F)ccc3Cl)o2)n1	-	-	-	68	-	-
Cn1cc(Cl)c(C(=O)OCC(=O)Nc2ccccc2)n1	-	-	-	-	-	-
CC1=CC(C)(C)Nc2ccc(OC(=O)CN3C(=O)c4cccc5cccc(c45)C3=O)cc21	36	-	-	-	-	-
COc1ccc(C(=O)N[C@H](C(=O)Nc2sccc2C(N)=O)C(C)C)cc1	-	.	-	.	.	-
Cc1ccc(O)c(N=Cc2cc(Cc3ccccc3)cc([N+](=O)[O-])c2O)c1	.	-	.	-	56	.
COc1ccc(C(=S)N2CCCCCC2)cc1	-	41	-	-	-	-
O=[N+]([O-])c1ccc(COc2ccc(Br)cc2CN2CCOCC2)cc1	-	-	-	-	-	-
CC(C)c1ccc(OCc2ccc(C(=O)O)o2)cc1	-	.	-	-	69.2	-
Cn1c(N)c(C(=O)CSc2nnnn2-c2ccccc2)c(=O)n(C)c1=O	-	.	-	-	-	-
Cc1cc(C)c(S(=O)(=O)/N=C2/C=C(Sc3ncn[nH]3)C(=O)c3ccccc32)cc1C	-	-	-	72	100	-
O=C(Nc1ccc(C2=NCCN2)cc1)c1ccc(Cl)c(C(=O)Nc2ccc(C3=NCCN3)cc2)c1	-	.	-	-	57	-
Cc1cccc(NC(=O)CSCC(=O)Nc2ccc(S(=O)(=O)N3CCOCC3)cc2)c1	-	.	-	.	.	-
CC(=O)N1CCN(c2ccc(Nc3ncnc4c3oc3ccccc34)cc2)CC1	-	-	-	-	68	-
CCN(c1ccc(NC(=O)c2ccc(Cl)nc2)cc1)C(C)C	-	-	-	-	79	-
